PubChem BioAssay (NCI)
The panel holds about 83,000 compounds, 20% with a hit somewhere; the sample as a whole holds those more often.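 Assay: single dose, 48 h. Readout: percent growth (0 = no net growth; negative = cell death). Active: <10.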 A number with no mark means an inactive call. Calls of active or inactive are those of the source.

Columns and labels:
Assay in all cases: NCI-60 one-dose screen, 48 h (100 = growth as untreated, 0 = no growth, -100 = all killed)
Conditions in all cases: 10 µM unless noted
DU-145 prostate = system: DU-145 prostate
K-562 leukemia = system: K-562 leukemia
MDA-MB-231 breast = system: MDA-MB-231 breast
RXF 393 renal = system: RXF 393 renal
SF-268 CNS = system: SF-268 CNS
SF-295 CNS = system: SF-295 CNS
SF-539 CNS = system: SF-539 CNS
UACC-257 melanoma = system: UACC-257 melanoma
M14 melanoma = system: M14 melanoma
HCT-15 colon = system: HCT-15 colon
HT29 colon = system: HT29 colon
SNB-75 CNS = system: SNB-75 CNS
SNB-19 CNS = system: SNB-19 CNS
U251 CNS = system: U251 CNS
PC-3 prostate = system: PC-3 prostate
SK-MEL-5 melanoma = system: SK-MEL-5 melanoma
UACC-62 melanoma = system: UACC-62 melanoma
LOX IMVI melanoma = system: LOX IMVI melanoma
SK-MEL-28 melanoma = system: SK-MEL-28 melanoma

SMILES | growth (DU-145 prostate) [%] | growth (K-562 leukemia) [%] | growth (MDA-MB-231 breast) [%] | growth (RXF 393 renal) [%] | growth (SF-268 CNS) [%] | growth (SF-295 CNS) | growth (SF-539 CNS) | growth (UACC-257 melanoma) [%] | growth (M14 melanoma) [%] | growth (HCT-15 colon) [%] | growth (HT29 colon) [%] | growth (SNB-75 CNS) [%] | growth (SNB-19 CNS) [%] | growth (U251 CNS) [%] | growth (PC-3 prostate) [%] | growth (SK-MEL-5 melanoma) | growth (UACC-62 melanoma) [%] | growth (LOX IMVI melanoma) [%] | growth (SK-MEL-28 melanoma) [%]
O=C(O)c1occ(Cl)c1Cl | 114 | 101 | 110 | 108 | 113 | 101% | 111% | 108 | 114 | 105 | 122 | 99.2 | 109 | 104 | 109 | 113% | 112 | 99.7 | 116
COc1ccc(Cn2cc3c(c2-c2ccccc2)CCc2cnoc2-3)cc1N | 13.7 | 14.8 | 15.2 | 15.2 | 28.7 | -19.7% (active) | -13.1% (active) | 63.2 | 18.2 | 20 | 10.5 | 29.1 | 44.5 | 24.8 | 23.7 | 8.52% (active) | 42.4 | 31.4 | 63.6
COc1ccc(C2=C/C(=C\c3ccc(Cl)cc3)C(=O)NN2C(=S)NN)cc1 | 108 | 93.9 | 96.1 | 105 | 95.8 | 96.3% | 111% | 104 | 99.5 | 104 | 109 | 61.2 | 103 | 104 | 92.3 | 97.7% | 86.6 | 101 | 113
